EphB4 antag – antagonists of human EphB4-ephrin-B2 interaction; P54760; EphB4 LBD / TNYL-RAW-Alexa532 peptide, fluorescence polarization; inhibition, % at 7 µM; 97,000 tested, 0.15% active;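 active = inhibition above the screen-wide mean inhibition plus 3 SD, cut at about 15% in these data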
Plk1 PBD FP – Plk1 (human) PBD binding inhibition. P53350. Plk1 PBD phosphopeptide binding, fluorescence polarization. inhibition, %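 (tested at about 20 µM)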. 97,000 tested, 0.13% active; in the data active = inhibition above about 34%, passing the limit was not always enough
Target sequence (P53350 whole entry, looked up): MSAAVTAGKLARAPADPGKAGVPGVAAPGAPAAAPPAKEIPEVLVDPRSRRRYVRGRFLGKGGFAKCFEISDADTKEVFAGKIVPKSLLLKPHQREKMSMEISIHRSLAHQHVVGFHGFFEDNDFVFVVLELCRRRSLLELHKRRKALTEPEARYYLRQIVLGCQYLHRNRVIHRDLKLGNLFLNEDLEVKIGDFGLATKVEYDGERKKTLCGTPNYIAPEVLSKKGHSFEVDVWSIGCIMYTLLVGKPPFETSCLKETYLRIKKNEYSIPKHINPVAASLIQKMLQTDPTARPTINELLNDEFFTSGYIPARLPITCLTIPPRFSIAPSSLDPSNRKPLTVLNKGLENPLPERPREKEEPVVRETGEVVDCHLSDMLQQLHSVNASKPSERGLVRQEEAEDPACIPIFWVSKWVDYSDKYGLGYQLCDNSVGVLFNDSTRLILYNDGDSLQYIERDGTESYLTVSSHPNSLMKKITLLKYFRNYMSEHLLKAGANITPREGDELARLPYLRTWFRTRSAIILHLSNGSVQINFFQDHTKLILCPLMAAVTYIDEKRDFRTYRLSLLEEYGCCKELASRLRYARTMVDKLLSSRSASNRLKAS
PTPN22 act – activators of human LYP (PTPN22) phosphatase; 96,000 tested, 0.11% active; Q9Y2R2; activation, % at 2 µM; AID 697; recombinant LYP, DiFMUP fluorescence; 0 = plate median, 100 = signal doubled;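 active = activation at 2 µM above a set limit, the mean plus 5 SD, cut at about 37% in these data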
PLK1 kinase inh – PLK1 (human) kinase inhibition. P53350. recombinant PLK1 kinase, TR-FRET peptide phosphorylation. inhibition, % at 10 µM. 97,000 tested, 0.53% active. AID 619;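 active = inhibition of 50% or more in the single-concentration screen; inactive = inhibition below 50%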
LYP inh 2 – inhibitors of human LYP (PTPN22) phosphatase. recombinant LYP catalytic domain, DiFMUP fluorescence. 96,000 tested, 0.21% active. Q9Y2R2. inhibition, % at 2 µM;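 active = inhibition at 2 µM at or above a set limit, the screen mean plus 3 SD, cut at about 24% in these data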
Redox H2O2 DR – redox cycling H2O2 generation counter-screen for Plk1 PBD; shares compounds with Plk1 PBD FP; DTT; EC50, µM; 120 tested, under 10 active; AID 876; call rule not given here
Each line names hits and unclear results; the compound was inactive in the other large screens (follow-up assays come after a bar, where shown); [ ] = dose if it differs, or a comment. In the library only some 1.2% were active in any assay of this set; here they are far more common.

Cc1sc(NC(=O)c2ccc(OCC(C)C)cc2)c(C(N)=O)c1-c1ccc(Cl)cc1Cl	none
O=C(NC1(O)C(=O)c2ccccc2C1=O)c1ccccc1	Plk1 PBD FP 81.8 | Redox H2O2 DR inactive
NC(=O)c1c(NC(=O)c2ccccc2)sc2c1CCc1ccccc1-2	none
COc1ccc2c3c(cccc13)NN=C2C	Plk1 PBD FP 38.0 | Redox H2O2 DR inactive
CC(=O)Oc1ccc2cc(-c3nc4ccccc4n3C)c(=O)oc2c1	none
O=C(NC1(C(F)(F)F)NC(=O)N(CC2CCCCC2)C1=O)c1ccco1 (stereo unspecified)	Plk1 PBD FP 62.7 | Redox H2O2 DR inactive
Cc1cc2c(=O)[nH]cnc2s1	none
COc1ccccc1C(=O)N1CCN(c2ccccn2)CC1	none
CN(C)c1ccc(C(=O)Nc2nc3c(s2)CCCC3)cc1	Plk1 PBD FP 45.7 | Redox H2O2 DR inactive
CCn1ncc(CN2CCN(C(=O)Nc3ccccc3C(=O)OC)CC2)c1C	Plk1 PBD FP 39.4 | Redox H2O2 DR inactive
c1ccc(NCc2nnc3n2CCCCC3)cc1	Plk1 PBD FP 44.9 | Redox H2O2 DR inactive
CCn1c(SCC(=O)O)nc2sc3c(c2c1=O)CCC3	none
Cc1c(CN(C)C)c2c(n1Cc1ccccc1)C(=O)c1ccccc1-2	none
Cc1nn(CC#N)c(=O)n1-c1ccc(F)cc1	none
CCOC(=O)C1CCN(C(=S)Nc2cc(OC)c(OC)cc2C(=O)OC)CC1	none
CC(=O)N(/N=C1\Sc2ccccc2C1=O)c1ccccc1C	Plk1 PBD FP 124.8 | Redox H2O2 DR inactive
O=C(Cc1ccc(Cl)cc1)NCCN1CCCC1	Plk1 PBD FP 48.1 | Redox H2O2 DR inactive
Cc1ccccc1NS(=O)(=O)c1cc(C(=O)NCc2ccco2)ccc1C	Plk1 PBD FP 38.1 | Redox H2O2 DR inactive
Cn1c(=O)c(NCCO)c2c3c(cccc31)C(=O)c1ccccc1-2	EphB4 antag 30.9[fluorescence artefact?], Plk1 PBD FP 95.8 | Redox H2O2 DR inactive
CC(=O)N(/N=C1\Sc2ccccc2C1=O)c1ccccc1	Plk1 PBD FP 101.1 | Redox H2O2 DR inactive
O=C(Nc1cccn(Cc2c(Cl)cccc2Cl)c1=O)c1c(Cl)cccc1Cl	Plk1 PBD FP 51.0 | Redox H2O2 DR inactive
CC(=O)N1CCc2cc(Br)cc(S(=O)(=O)NCc3ccccn3)c21	Plk1 PBD FP 55.5 | Redox H2O2 DR inactive
Oc1ccc2[nH]cnc2c1CN1CCCCC1	none
Cc1ccc(C(=O)Nc2cnc3sc(C)nn3c2=O)cc1	Plk1 PBD FP 33.6 | Redox H2O2 DR inactive
O=C(CC(c1ccccc1)c1ccccc1)OCn1nnc2ccccc2c1=O	none
Clc1ccc(Cn2ncc3c(N4CCOCC4)ncnc32)cc1	none
O=Cc1c(Sc2ccccc2)nc2ccccn2c1=O	none
COc1ccc2[nH]c(=O)c(CN(CCO)C(=O)c3ccccc3F)cc2c1	none
Cn1c(-c2cc3ccc(OC(=O)C(C)(C)C)cc3oc2=O)nc2ccccc21	Plk1 PBD FP 37.2 | Redox H2O2 DR inactive
Nc1ccc2c(c1)C(=O)C(=O)c1ccccc1-2	Plk1 PBD FP 95.4 | Redox H2O2 DR inactive
Cc1ccc2cc(C(c3nnnn3C3CCCC3)N3CCN(c4ccccc4)CC3)c(=O)[nH]c2c1 (stereo unspecified)	Plk1 PBD FP 60.7 | Redox H2O2 DR inactive
C=CCSc1nccc(-c2cc(Cl)sc2Cl)n1	Plk1 PBD FP 45.8 | Redox H2O2 DR inactive
CC1CCN(C(=O)c2ccc3c(c2NCCO)C(=O)c2ccccc2C3=O)CC1	none
CCCc1nc2sc3c(c2c(=O)n1NC(=O)CCC(=O)O)CCCC3	Plk1 PBD FP 46.0 | Redox H2O2 DR inactive
Cc1ccc(NC2=C/C(=N\S(=O)(=O)c3cccs3)c3ccccc3C2=O)c(C)c1	Plk1 PBD FP 61.9 | Redox H2O2 DR inactive
CC(C)(C)NC(=O)CN(Cc1cccnc1)C(=O)c1csnn1	none
COc1cccc(OC)c1C(=O)N1CCN(c2ccccn2)CC1	Plk1 PBD FP 38.3 | Redox H2O2 DR inactive
CC(C)(C)C1CCC2(CC1)NC(=S)N(c1ccccc1)N2 (stereo unspecified)	none
CCOC(=O)c1sc(NC(=O)C(CC)Sc2nnc3c4ccccc4n(C(C)C)c3n2)nc1C (stereo unspecified)	none
CC(C)(C)NC(=O)CC(CC(=O)O)c1ccccc1 (stereo unspecified)	Plk1 PBD FP 44.9 | Redox H2O2 DR inactive

Bioassay records: PubChem BioAssay, several laboratories
